Screen size: about 1,200 compounds; about 55 (5%) were called active. A call without a number means that no potency is given here. Another 15% or so got no clear call; they are omitted. This is one part of a sample in which actives are shown more often than they occur. The call rests on the fitted dose curve; in most records, active means well fitted inhibition curve with a large enough effect; inconclusive means small, poorly fitted or top-dose-only effect; inactive means no such curve, though single readings can be large or run the other way.
Potency means the concentration at half of the fitted maximal effect.

The assay in a line: qHTS Assay to Find Inhibitors of Chronic Active B-Cell Receptor Signaling: Hit Validation in Renilla Reporter Assay. Further: nearly all actives have a fitted effect of over 70% in size. As to conditions: TMD8 IkB-Renilla luciferase reporter, NF-kB signaling; series mostly up to 57.5 µM. The text has this:
Diffuse large B-cell lymphoma (DLBCL) is the most common category of non-Hodgkin lymphoma, with ~20,000 new cases per year in the United States. DLBCL should be regarded as a collection of different neoplasms. Microarray gene expression analysis has defined two principal types of DLBCL, named for their similarity to normal B cell stages or activation states: a germinal center B-cell (GCB) type, and an activated B-cell (ABC) type. In ABC-DLBCL, a constitutive high-level activity of the NF-kappaB family of transcription factors has been observed (1) and NF-kappaB target genes are more highly expressed in ABC primary tumors than in GCB tumors. Functional studies have shown a constitutive high-level activity of the IkappaB (inhibitor of kappa-B) kinase (IKK) complex. […] Further analysis of DLBCL primary tumors for NF-kappaB target gene expression imply that although CARD11 is required for constitutive IKK activity in all ABC-DLBCL lines, mutations in CARD11 may be the root cause of IKK activation only in lines or tumors with such mutations. In other words, CARD11 mutations may explain NF-kappaB activation in only 10% of ABC-DLBCL cases. […] This process has been termed 'chronic active BCR signaling' (CABS). The goal of this screen is to find small-molecule inhibitors of the CABS pathway found in ABC-DLBCL lines using a cell-based assay that measures IkappaBalpa stability, which has already been extensively validated in the OCI-Ly3 line (PubChem AID:445; REF: 4). […] Hits from the primary screen were tested in this orthogonal secondary assay. NIH Molecular Libraries Probe Production Network [MLPCN] NIH Chemical Genomics Center [NCGC] MLPCN Grant: R03 DA031086 PI Name: Dr. R. Eric Davis
The IkB-Photinus/Renilla reporter assay differs from the primary assay in that the reporters are constitutively expressed, and based on luciferases that are different from the click beetle luciferases and each other. These differences should help to eliminate artifactual sources of activity specific to the primary assay. This assay uses the Dual-Glo substrate from Promega; extensively validated in a 96-well format, it could be converted to a smaller-well format. All lines needed for the IkB-Photinus/Renilla assay have already been prepared and extensively validated
Turning to `O=Cc1ccccc1OCCOc1ccccc1C=O`, the Potency is 12 µM (active). For `CCc1cc2c(SCC(=O)Nc3ccc(NC(C)=O)cc3)ncnc2s1`, the Potency result was “inactive”. For the molecule `CCOc1ccccc1C(=O)N1CCN(c2cccc(Cl)c2)CC1`, the Potency result is “inactive”. On to `Cc1cc(NC(=O)CSc2nc3ccccc3c(=O)n2C2CCCC2)no1`, for which the Potency entry is “inactive”. In the case of `CCc1nc2ccccc2c(C(=O)OCc2nc3ccccc3c(=O)[nH]2)c1C`, the Potency entry is “inactive”.

With `CC1=NN(C(N)=S)C(=O)C1N=Nc1cccc([N+](=O)[O-])c1` (stereo unspecified), the Potency result is “inactive”. To `Cc1ccc(C)c(-n2c3nc(=O)[nH]c(=O)c-3cc3cc([N+](=O)[O-])ccc32)c1` belongs 16.9 µM (active); to `Cc1ccc(C(=O)c2cc([N+](=O)[O-])ccc2N2CCCCC2)cc1`, “inactive”; to `Cc1noc(C)c1CSc1ncnc2ccccc12`, “inactive”.

As for `Cc1c(CCC(=O)N[C@@H](C)C(=O)O)c(=O)oc2cc3oc4c(c3cc12)CCCC4`, the Potency entry was “inactive”.

On to `CCOC(=O)c1c(C)[nH]c(C(=O)N/N=C/c2ccc(Br)cc2)c1C`, for which the Potency is 10.7 µM (active). The same measure for `COc1ccc(C(=O)N2CCc3cc(OC)c(OC)cc3C2c2ccc(OC)c(OC)c2)cc1` (stereo unspecified): “inactive”; for `COc1ccccc1-c1cc(C(=O)Nc2cccnc2)no1`: “inactive”.

For `COc1cc(/C=C\C(=O)OCn2nnc3ccccc3c2=O)cc(OC)c1OC`, the Potency entry is “inactive”. The same measure for `O=[N+]([O-])c1ccc(Sc2nc3ccccc3o2)c([N+](=O)[O-])c1`: 3.01 µM (active); for `CCc1ccc(/C=N/NC(=O)c2cc(C3CC3)nc3ccccc23)s1`: “inactive”. Take `CC(=O)Nc1nc2ccc(-c3nc4ccccc4o3)cc2s1`: the Potency entry was “inactive”. For `COc1ccc(/C=C/C(=O)c2cc(F)ccc2OC(=O)c2ccc(OC)c(OC)c2)cc1OC`, the Potency was 7.57 µM (active). To `CCN(c1cccc(C)c1)S(=O)(=O)c1ccc(-c2cc(C)no2)s1` belongs “inactive”; to `CCN(CC)c1ccc(NC(=O)CN2CCN(CC(=O)Nc3ccccc3F)CC2)cc1`, “inactive”; to `COc1cc(/C=C2\OC(=O)c3c(OC)cccc32)ccc1O`, “inactive”. In the case of `CCCn1nc(Oc2nc(N(C)C)nc(N(C)C)n2)ccc1=O`, the Potency result was “inactive”. As to `Cc1ccc(OCCN2C(=O)C(=O)c3cc(C)ccc32)cc1`, the Potency result was “inactive”. For `CC(=O)Nc1cc(N=Cc2ccc(O)cc2O)c(Cl)cc1Cl`, the Potency was 12 µM (active). `CC1=CC(C)(C)N(S(=O)(=O)c2ccc(C)cc2)c2cc(C)ccc21`: the Potency result was “inactive”. For the molecule `Cc1cccc(NS(=O)(=O)c2ccc(C3CCCCC3)cc2)n1`, the Potency was 13.5 µM (active). To `Cc1ccc(COC(=O)c2cc([N+](=O)[O-])ccc2N2CCOCC2)cc1` belongs “inactive”; to `Cc1cc(C)cc(N2CC(O)=C(c3nc4ccccc4c(=O)[nH]3)C2=N)c1`, “inactive”. As to `Cc1ccc(C(=O)c2cc([N+](=O)[O-])ccc2N2CCCCC2)cc1C`, the Potency result is “inactive”. With `O=C(COc1ccccc1-c1ccccc1)N/N=C/c1cccc2ccccc12`, the Potency result is “inactive”. On to `COC(=O)CCC(=O)NC(=S)Nc1sc(C)c(C)c1C(N)=O`, for which the Potency entry is “inactive”. Take `CCOc1cc(/C=N\NC(N)=O)cc(Br)c1OC(C)C`: the Potency result was “inactive”. To `Cc1ccc(NC(=S)NC(=O)C2CC2)cc1Cl` belongs “inactive”. Take `CCC(NC(=O)CCc1c(C)c2cc3c4c(oc3cc2oc1=O)CCCC4)C(=O)O` (stereo unspecified): the Potency result is “inactive”. Take `Cc1ccc(NS(=O)(=O)c2ccc(-c3cnc(C4CC4)o3)cc2)c(C)c1`: the Potency entry was “inactive”. As for `COC(=O)c1cc(C(=O)N2CCN(c3cccc(Cl)c3)CC2)cc([N+](=O)[O-])c1`, the Potency result is “inactive”. To `O=C(/C=C/c1ccco1)NC(=S)Nc1cccc(-c2nc3ccccc3o2)c1` belongs “inactive”; to `CC(C)N1C(=O)/C(=C/c2nc3ccccc3c(=O)n2-c2ccccc2)c2ccccc21`, 13.5 µM (active); to `CCn1ncc(C2=NOC(C(=O)NCc3ccccc3)C2)c1C` (stereo unspecified), “inactive”. `Oc1cccc(Nc2nc(N3CCOCC3)nc(N3CCOCC3)n2)c1`: the Potency entry is “inactive”.

On to `O=C(/C=C/c1ccccc1)c1ccc(NC2=NCCCS2)cc1`, for which the Potency is 21.3 µM (active). To `COc1cc(OC)cc(-c2cc3cc4c(cc3cn2)OCO4)c1` belongs “inactive”. For the molecule `CCOC(=O)C1=C(C)NC(C)=C(C(=O)OCC)C1C(=O)OCC(=O)NCc1ccccc1OC`, the Potency result was “inactive”. To `O=C(CCl)Nc1cccc(S(=O)(=O)NC2=NCCCCC2)c1` belongs 19 µM (active); to `Cc1c(CCC(=O)NCCC(=O)O)c(=O)oc2c(C)c3oc4c(c3cc12)CCCC4`, “inactive”. As to `COc1cc(OC)cc(C(=O)NCc2ccc3c(c2)CCN3C(=O)c2ccccc2)c1`, the Potency entry is “inactive”. On to `CC(C)N1C(=O)/C(=C\c2nc3ccccc3c(=O)[nH]2)c2ccccc21`, for which the Potency is 23.9 µM (active). Regarding `COc1ccc(-c2sc3cc(OC)c(OC)cc3c2C#CC(C)(C)O)cc1`, the Potency result is “inactive”. As for `Cc1ccc(S(=O)(=O)n2cc(-c3ccccc3)c3ccccc32)cc1`, the Potency result was “inactive”. With `COc1cccc(/C=N/NC(=S)Nc2cccc(S(=O)(=O)N(C)C)c2)c1`, the Potency result is “inactive”. As to `O=C(Cc1n[nH]c(=O)c2ccccc12)OCC(=O)c1ccc2c(c1)OCCO2`, the Potency result is “inactive”. For the molecule `COc1cc(OC)c(OC)cc1/C=C/C(=O)c1ccc(NS(=O)(=O)c2ccc(C)cc2)cc1`, the Potency result is “inactive”. As for `COc1ccc(/C=N/NC(=O)c2ccc3c(c2)NC(=O)C(C)(C)O3)cc1OC`, the Potency result is “inactive”.

Regarding `CCOC(=O)C1=C(C)NC(C)=C(C(=O)OCC)C1/C=C/c1ccccc1`, the Potency entry is “inactive”.

In the case of `Cc1cc(Cl)n2c(nc3ccccc32)c1C#N`, the Potency is 1.9 µM (active). To `Cc1cc(C)cc(NS(=O)(=O)c2ccc(-c3cnc(C4CC4)o3)cc2)c1` belongs “inactive”. To `CC(C)n1c(SCC(=O)Nc2ccccc2)nc2c1c(=O)n(C)c(=O)n2C` belongs “inactive”; to `O=C(Oc1c(Cl)cc(Cl)c2cccnc12)c1cccs1`, 23.9 µM (active); to `CC1=CC(C)(C)N(S(=O)(=O)c2ccc(C)cc2)c2ccc(C)cc21`, “inactive”.

For the molecule `Cc1cccc(C(=O)N[C@H](C(=O)Nc2nc3ccccc3[nH]2)C(C)C)c1`, the Potency result was “inactive”. Consider `O=C(Cc1ccc(-c2ccccc2)cc1)NCc1ccccc1`, for which the Potency entry is “inactive”. For the molecule `CC(=O)Nc1ccc(NS(=O)(=O)c2cc(-c3n[nH]c(=O)c4ccccc34)ccc2C)cc1`, the Potency entry was “inactive”.

Take `CCOC(=O)C1=C(O)/C(=C/c2ccc(OCC(=O)O)c(OCC)c2)SC1=Nc1ccccc1`: the Potency entry was “inactive”. On to `Cc1ccc(Sc2c(CO)c(-c3ccccc3)nn2C)cc1`, for which the Potency entry was “inactive”.

`Cc1cc(C)n(-c2nc3ccccc3c(=O)n2OCC#N)n1`: the Potency is 16.9 µM (active). Regarding `CCOC(=O)C(C)Oc1cccc2c(=O)n(CC(=O)NCc3ccccc3)ccc12` (stereo unspecified), the Potency result was “inactive”.

(Values after PubChem BioAssay AID651568 (National Center for Advancing Translational Sciences (NCATS), 2012).)
